Source: PubChem BioAssay (NCATS)
A number with no mark means an inactive call. Inconclusive results are not listed. Calls of active or inactive are those of the source. Unless noted, the call rests on the fitted dose curve; in most records, active means well fitted curve in either direction with a large enough effect (not every such curve was filed as active); inconclusive means small, poorly fitted or top-dose-only effect, or another doubt; inactive means flat fitted curve, though single readings scatter.

Columns and labels:
[1] = target: Lysosomal acid glucosylceramidase (Homo sapiens) (UniProt P04062); test: Glucocerebrosidase-p2 (AID 348; in the data active means potency below about 10 µM; further: potency means the concentration at half of the fitted maximal effect); details: purified GBA, blue fluorogenic substrate, 40 min
Sequence of Lysosomal acid glucosylceramidase (Homo sapiens) (P04062 whole entry, looked up): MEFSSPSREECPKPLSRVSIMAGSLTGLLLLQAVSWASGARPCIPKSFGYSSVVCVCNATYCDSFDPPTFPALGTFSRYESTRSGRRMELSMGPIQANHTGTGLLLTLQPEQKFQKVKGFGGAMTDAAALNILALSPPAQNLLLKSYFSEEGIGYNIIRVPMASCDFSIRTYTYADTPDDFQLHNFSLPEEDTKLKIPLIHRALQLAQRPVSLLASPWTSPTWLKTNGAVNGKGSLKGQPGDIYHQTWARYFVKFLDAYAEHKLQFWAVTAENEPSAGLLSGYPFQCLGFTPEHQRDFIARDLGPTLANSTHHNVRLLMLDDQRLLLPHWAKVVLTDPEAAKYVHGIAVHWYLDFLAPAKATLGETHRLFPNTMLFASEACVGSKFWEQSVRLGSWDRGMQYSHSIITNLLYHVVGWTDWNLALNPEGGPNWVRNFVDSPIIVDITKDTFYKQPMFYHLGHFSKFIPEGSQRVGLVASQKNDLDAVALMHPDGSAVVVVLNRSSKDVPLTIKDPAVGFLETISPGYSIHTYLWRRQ
Procedure, shortened: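 Normal human glucocerebrosidase (0.2 nM) with blue fluorogenic substrate (80 uM final) in citrate/phosphate pH 5.9 with 10mM sodium taurocholate, 0.01% tween-20; 40 min RT, NaOH/glycine stop; fluorescence Ex 365/Em 440; AC50 from a titration from 0.6 nM upwards.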

[2] = AP1 Signaling Pathway (AID 357); details: ME-180 AP-1-bla reporter, EGF-induced, beta-lactamase ratio, 5 h; at 7.69 µM (top of the series) unless noted;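 further: ME-180 reporter cells stimulated with EGF at its EC50 level; on the % scale 0 is the no-effect control and ±100 the full control effect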
Procedure, shortened: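 Read-out was the 460nm/530nm emission ratio (excitation 405nm) after CCF4 loading for 2.5 hours at room temperature. Cells carried an AP-1-driven beta-lactamase reporter, were stimulated with EC50 EGF plus compound for 5 hours, and AC50 values came from titrations.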

[3] = target: Cytochrome P450 1A2 (Homo sapiens) (UniProt P05177); test: p450-cyp1a2 (AID 410; calls by dose curve; further: potency means the concentration at half of the fitted maximal effect;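 on activity change, negative = inhibition: -100% = full effect of reference inhibitor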); details: recombinant CYP1A2, luciferin-ME demethylation, luminescence; series mostly up to 11.4 µM
Sequence of Cytochrome P450 1A2 (Homo sapiens) (P05177 whole entry, looked up): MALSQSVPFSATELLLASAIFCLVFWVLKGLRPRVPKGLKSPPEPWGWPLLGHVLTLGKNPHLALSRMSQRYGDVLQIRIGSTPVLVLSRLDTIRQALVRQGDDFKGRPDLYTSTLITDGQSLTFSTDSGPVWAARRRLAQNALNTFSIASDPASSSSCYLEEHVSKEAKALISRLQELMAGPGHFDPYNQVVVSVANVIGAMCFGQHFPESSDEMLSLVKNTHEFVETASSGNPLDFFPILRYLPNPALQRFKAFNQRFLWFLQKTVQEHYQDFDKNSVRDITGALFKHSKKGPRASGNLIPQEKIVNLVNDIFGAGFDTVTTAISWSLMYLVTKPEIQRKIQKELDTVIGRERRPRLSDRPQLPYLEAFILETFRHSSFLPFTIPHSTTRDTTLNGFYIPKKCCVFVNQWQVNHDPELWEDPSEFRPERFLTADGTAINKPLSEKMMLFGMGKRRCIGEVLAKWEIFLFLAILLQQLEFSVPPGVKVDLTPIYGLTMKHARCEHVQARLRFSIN
Procedure, shortened: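 Read-out is luminescence from luciferin produced by CYP1A2 demethylation of Luciferin-ME (100uM, at Km). Detection reagent stopped the 60 min NADPH-dependent reaction; signals were normalized to 57 uM furafylline.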

[4] = NFAT Signaling Pathway (AID 444); details: Jurkat NFAT-bla M1, carbachol, beta-lactamase ratio, 5 h; at 7.69 µM (top of the series) unless noted;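 further: carbachol stimulus at about its EC50 of 1 µM final; on the % scale 0 is the no-effect control and ±100 the full control effect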
Procedure, shortened: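 Read-out: CCF4 FRET ratio (460 nm/530 nm) after 1 h RT dye loading, used for %activity and AC50 from titration series. Cells: Jurkat NFAT-β-lactamase/M1 line, treated with compound plus 1 uM carbachol for 5 h, 37 °C.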

[5] = Stat Signaling Pathway (AID 446); details: ME-180 (cervical carcinoma) SIE beta-lactamase reporter, IL-6 stimulated, 5 h; at 7.69 µM (top of the series) unless noted;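 further: ME-180 cervical cancer cells given 40 pM IL-6 alongside compound; SIE-controlled beta-lactamase reporter measured as 460/530 nm FRET emission ratio; on the % scale 0 is the no-effect control and ±100 the full control effect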
Procedure, shortened: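 Normalization used AC90 stimulation (300 pM IL-6) and AC90 inhibition (125 nM pan-JAK inhibitor at 40 pM IL-6). The underlying signal is SIE-driven beta-lactamase in ME-180 cells after 5 h IL-6 exposure with compound.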

[6] = target: Glucocorticoid receptor (Homo sapiens) (UniProt P04150); test: GR-GFP Redistribution (AID 450;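 active means compounds whose dose series gives a full or clear partial fitted curve of increased nuclear translocation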; further: potency means the concentration at half of the fitted maximal effect); details: U2OS GR-GFP nuclear translocation, laser cytometry, 2 h
Sequence of Glucocorticoid receptor (Homo sapiens) (P04150 whole entry, looked up, the tested form may be a part): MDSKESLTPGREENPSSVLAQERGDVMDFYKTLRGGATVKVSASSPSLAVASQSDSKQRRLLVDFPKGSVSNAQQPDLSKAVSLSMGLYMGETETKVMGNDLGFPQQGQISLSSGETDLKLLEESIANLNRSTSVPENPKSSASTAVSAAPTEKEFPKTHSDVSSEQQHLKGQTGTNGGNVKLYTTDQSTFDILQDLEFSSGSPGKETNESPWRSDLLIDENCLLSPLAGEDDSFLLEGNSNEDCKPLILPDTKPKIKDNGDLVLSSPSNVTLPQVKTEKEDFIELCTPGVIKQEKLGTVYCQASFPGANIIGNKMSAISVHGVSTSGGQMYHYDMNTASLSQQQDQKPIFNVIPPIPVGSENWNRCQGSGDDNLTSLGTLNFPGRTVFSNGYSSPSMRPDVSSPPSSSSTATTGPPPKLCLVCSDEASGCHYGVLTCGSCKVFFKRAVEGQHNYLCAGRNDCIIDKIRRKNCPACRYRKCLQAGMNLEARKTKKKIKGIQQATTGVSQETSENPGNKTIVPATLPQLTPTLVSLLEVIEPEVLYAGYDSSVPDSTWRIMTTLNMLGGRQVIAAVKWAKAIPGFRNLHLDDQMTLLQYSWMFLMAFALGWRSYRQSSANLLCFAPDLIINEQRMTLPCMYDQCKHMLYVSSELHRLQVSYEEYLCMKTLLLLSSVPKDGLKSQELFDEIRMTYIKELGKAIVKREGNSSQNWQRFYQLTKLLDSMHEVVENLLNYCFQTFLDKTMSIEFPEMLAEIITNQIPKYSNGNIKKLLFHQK

[7] = target: Glucocorticoid receptor (Homo sapiens) (UniProt P04150); test: GR-EFC Redistribution (AID 451; calls by dose curve; further: potency means the concentration at half of the fitted maximal effect); details: CHO-K1 GR-EFC translocation, beta-gal luminescence, 2 h
Procedure, shortened: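 Translocation of GR-ED fusion to nuclear EA restores b-gal, read by luminescence after 1 h room-temperature detection. Engineered CHO-K1 biosensor cells, 1,000/well, exposed 2 h at 37 C to titrations up to 46 uM final.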

[8] = target: Mitogen-activated protein kinase 10 (Mus musculus) (UniProt Q61831); test: JNK3 AlphaScreen Assay (AID 530); details: JNK3 lysate, c-Jun phosphorylation; series mostly up to 11.4 µM;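 further: kinase came from lysate of stimulated human HepG2 cells; signal reports phosphorylation of biotinylated GST-cJun 1-79 at Ser73 with 10 µM ATP; on the % scale 0 is the no-effect control and ±100 the full control effect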
Procedure, shortened: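 Kinase buffer: 20 mM Tris-HCl pH 7.6, 10 mM MgCl2, 1 mM DTT, 0.1 mM Na3VO4, 0.01% Tween-20; ATP 10 uM. Substrate biotin-GST-cJun(1-79), enzyme from activated HepG2 lysates. Detection by Ser73 phospho-antibody AlphaScreen.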

[9] = target: 3',5'-cyclic-AMP phosphodiesterase 4B (Homo sapiens) (UniProt Q07343); test: qHTS Assay for Inhibitors of PDE-IV (AID 607; active means well fitted activation curve with a large enough effect in the main read-out, with a control signal flat, not every such curve was filed as active; further: % of control where 0% means no effect); details: HEK293 ACTOne CNG channel cells, membrane potential fluorescence; series mostly up to 22.9 µM
Sequence of 3',5'-cyclic-AMP phosphodiesterase 4B (Homo sapiens) (Q07343 whole entry, looked up): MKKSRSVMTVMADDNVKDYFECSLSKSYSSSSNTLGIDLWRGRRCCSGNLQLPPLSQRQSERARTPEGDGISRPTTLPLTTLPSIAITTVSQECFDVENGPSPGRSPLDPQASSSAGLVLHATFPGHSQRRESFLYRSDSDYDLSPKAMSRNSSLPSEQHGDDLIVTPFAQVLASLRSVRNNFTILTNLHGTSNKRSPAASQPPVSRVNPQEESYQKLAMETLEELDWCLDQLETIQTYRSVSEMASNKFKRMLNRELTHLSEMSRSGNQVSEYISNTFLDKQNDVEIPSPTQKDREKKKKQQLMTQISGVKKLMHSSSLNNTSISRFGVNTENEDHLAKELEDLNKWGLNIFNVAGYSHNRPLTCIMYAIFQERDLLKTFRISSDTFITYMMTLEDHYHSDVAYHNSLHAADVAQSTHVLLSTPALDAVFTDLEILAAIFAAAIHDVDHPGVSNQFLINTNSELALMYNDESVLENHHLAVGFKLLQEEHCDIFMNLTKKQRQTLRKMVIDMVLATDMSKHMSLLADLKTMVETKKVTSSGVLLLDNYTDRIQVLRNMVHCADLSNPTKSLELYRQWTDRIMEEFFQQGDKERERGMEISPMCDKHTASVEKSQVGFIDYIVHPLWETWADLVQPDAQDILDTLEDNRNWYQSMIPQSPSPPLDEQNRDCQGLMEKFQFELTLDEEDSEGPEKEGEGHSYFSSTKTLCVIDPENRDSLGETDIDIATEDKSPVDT
Procedure, shortened: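 HEK293 ACTOne cells with CNG channel (1000/well), endogenous PDE4; membrane potential dye, compounds up to 22.9 uM final. Fluorescence Ex 535/Em 590; RO 20-1724 (100 uM final) as reference.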

[10] = target: Cytochrome P450 2C9 (Homo sapiens) (UniProt P11712); test: qHTS Assay for Inhibitors and Substrates of Cytochrome P450 2C9 (AID 883; active means well fitted inhibition curve with a large enough effect; further: nearly all actives have a fitted effect of over 60% in size; further: potency means the concentration at half of the fitted maximal effect); details: recombinant CYP2C9, luciferin-H luminescence, 60 min; series mostly up to 11.4 µM
Sequence of Cytochrome P450 2C9 (Homo sapiens) (P11712 whole entry, looked up): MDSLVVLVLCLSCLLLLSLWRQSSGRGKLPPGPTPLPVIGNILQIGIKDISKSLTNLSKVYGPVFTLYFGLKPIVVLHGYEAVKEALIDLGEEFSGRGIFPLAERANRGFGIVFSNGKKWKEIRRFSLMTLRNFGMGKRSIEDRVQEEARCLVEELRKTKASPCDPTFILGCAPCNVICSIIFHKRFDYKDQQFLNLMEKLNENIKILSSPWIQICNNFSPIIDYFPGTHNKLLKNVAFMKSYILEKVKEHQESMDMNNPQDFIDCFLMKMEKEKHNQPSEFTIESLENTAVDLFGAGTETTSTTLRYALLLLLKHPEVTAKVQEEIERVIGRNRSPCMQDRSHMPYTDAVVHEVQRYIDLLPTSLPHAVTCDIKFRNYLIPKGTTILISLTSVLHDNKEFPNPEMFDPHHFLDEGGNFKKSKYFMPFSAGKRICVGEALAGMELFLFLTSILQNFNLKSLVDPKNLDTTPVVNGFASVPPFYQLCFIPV
Procedure, shortened: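 Inhibition of CYP2C9 is scored as loss of luminescence, with 57uM sulphaphenazole defining 100% inhibition. Substrate Luciferin-H is used at 100uM, equal to its KM; enzyme at 10nM in 25mM KPO4, 60 min at 37C with NADPH regeneration.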

Structure (SMILES) | Potency [1] | activity change, negative = inhibition [2] | Potency [3] | activity change, negative = inhibition [4] | activity, negative = inhibition [5] | Potency [6] | Potency [7] | Potency [8] | Potency [9] | activity change, negative = inhibition [3] | Potency [10]
OCCCN=C1CCCCC1 | > 11.4 µM | 14.4% | inactive | 7.24% | -19.6% | > 46 µM | > 9.22 µM | inactive | inactive | – | –
O=S(=O)(C[C@H](O)C(Cl)(Cl)Cl)NNc1ccccc1 | > 11.4 µM | -0.0496% | – | 2.68% | 5.12% | > 46 µM | > 9.22 µM | inactive | inactive | 0.8% [at 2.29 µM] | –
Cn1c(C[C@@H](O)c2nc3ccccc3n2C)nc2ccccc21 | > 11.4 µM | 11.7% | – | 13.3% | 8.01% | > 46 µM | > 9.22 µM | inactive | inactive | -2.6% [at 2.29 µM] | –
NCCSC[C@H](N)C(=O)O | > 11.4 µM | -5.07% | inactive | 6.39% | 6.75% | > 46 µM | > 9.22 µM | inactive | inactive | – | inactive
c1ccc2c(CC3NCCN3)cccc2c1 | > 11.4 µM | 7.37% | inactive | -8.06% | 1.71% | > 46 µM | > 9.22 µM | inactive | inactive | – | –
O=C(O)c1[nH]c2c([N+](=O)[O-])cc([N+](=O)[O-])cc2c1C(=O)O | > 11.4 µM | 0.189% | 0.126 µM (active) | 2.5% | -6.73% | > 46 µM | > 9.22 µM | inactive | inactive | – | 3.16 µM (active)
Clc1ccc(C=Nc2ccc3c(c2)Cc2ccccc2-3)c(Cl)c1 | > 11.4 µM | 3.71% | 0.794 µM (active) | 23.1% | 12.8% | > 46 µM | > 9.22 µM | inactive | inactive | – | –
Nc1[nH]c(=O)nc2c1ncn2[C@H]1O[C@@H](CO)[C@@H](O)[C@@H]1O | > 11.4 µM | -9.66% | inactive | 15.7% | 17.5% | > 46 µM | > 9.22 µM | inactive | inactive | – | –
Nc1nc(N)c2[nH]c(CNc3ccc(C(=O)O)cc3)nc2n1 | > 11.4 µM | -2.88% | inactive | 23.3% | -0.181% | > 46 µM | > 9.22 µM | inactive | inactive | – | –
COc1nc(N)nc2c1ncn2[C@@H]1C[C@H](O)[C@@H](CO)O1 | > 11.4 µM | 5.07% | inactive | 4.99% | 11.5% | > 46 µM | > 9.22 µM | inactive | inactive | – | –
C[C@@H]1C[C@H](C)CN(S(=O)(=O)c2cc(Cl)c(Oc3ccc([N+](=O)[O-])cc3Cl)c(Cl)c2)C1 | > 11.4 µM | 16.4% | inactive | -22.6% | 20.1% | > 46 µM | > 9.22 µM | inactive | inactive | – | –
Cc1c(Cl)c(S(N)(=O)=O)cc2c1=NC=NS=2(=O)O | > 11.4 µM | -1% | – | 4.9% | 1.77% | > 46 µM | > 9.22 µM | inactive | inactive | -9.6% [at 2.29 µM] | inactive
O=C(O)Cc1c(O)ccc2ccccc12 | > 11.4 µM | 1.11% | inactive | 12.6% | 7.17% | > 46 µM | > 9.22 µM | inactive | inactive | – | –
COc1cc2ccc([C@H](C)NCC#N)cc2cc1OC | > 11.4 µM | -11.4% | 0.501 µM (active) | 9.37% | -0.292% | > 46 µM | > 9.22 µM | inactive | inactive | – | –
CC1CCC(C(=O)O)([C@H](Br)C(=O)O)CC1 (stereo partly drawn) | > 11.4 µM | -2.54% | inactive | 13.7% | 8% | > 46 µM | > 9.22 µM | inactive | inactive | – | –
O=C(O)c1ccc([N+]2=Cn3c(nc4ccccc43)C2)cc1 | > 11.4 µM | -0.795% | 5.01 µM (active) | 9.31% | 0.556% | > 46 µM | > 9.22 µM | inactive | inactive | – | –

Structure (SMILES) | Potency [1] | activity change, negative = inhibition [2] | Potency [3] | activity change, negative = inhibition [4] | activity, negative = inhibition [5] | Potency [6] | Potency [7] | Potency [8] | Potency [9] | activity change, negative = inhibition [3] | Potency [10]
C[C@H]1O[C@@H](CC(=O)O)Cc2c1c(O)c1c(O)cc(-c3cc(=O)c4c(=O)c5c(c(=O)c=4c3=O)C[C@H](CC(=O)O)O[C@@H]5C)c(O)c1c2O | > 11.4 µM | 13% | – | 9.83% | -5.2% | > 46 µM | > 9.22 µM | inactive | inactive | -29.1% [at 2.29 µM] | –
CCSC[C@@H](N)C(=O)O | > 11.4 µM | 5.2% | – | -9.5% | 0.221% | > 46 µM | > 9.22 µM | inactive | inactive | -1.6% [at 2.29 µM] | –
Oc1ccc(Cl)cc1C=Nc1cnc2ccccc2c1 | > 11.4 µM | 3.1% | – | 10.1% | -10.7% | > 46 µM | > 9.22 µM | inactive | inactive | -13.2% [at 2.29 µM] | –
O=C1[C@@H]2[C@@H]3C=C[C@H]([C@@H]2C(=O)N1CN1CCSCC1)[C@@H]1[C@@H]2C(=O)N(CN4CCSCC4)C(=O)[C@@H]2[C@H]31 | > 11.4 µM | 11.7% | inactive | 5.4% | -1.73% | > 46 µM | > 9.22 µM | inactive | inactive | – | –
NS(=O)(=O)c1cc(Br)c(N=Nc2ccc(O)c3ncccc23)c(Br)c1 | > 11.4 µM | -0.828% | 1.26 µM (active) | 10.5% | 21.9% | > 46 µM | > 9.22 µM | inactive | inactive | – | inactive
CC(CCC(=O)O)(c1cc(Br)c(O)c(Br)c1)c1cc(Br)c(O)c(Br)c1 | > 11.4 µM | 17.5% | – | 3.8% | 0.505% | > 46 µM | > 9.22 µM | inactive | inactive | -17.9% [at 2.29 µM] | 3.16 µM (active)
CN1CCN(CCCN)CC1 | > 11.4 µM | 0.666% | inactive | 18.2% | 6.19% | > 46 µM | > 9.22 µM | inactive | inactive | – | –
NCCCc1ccc2oc3ccccc3c2c1 | > 11.4 µM | 19.9% | 0.0316 µM (active) | 14.4% | 0.365% | > 46 µM | > 9.22 µM | inactive | inactive | – | –
CCn1c(CCCc2nc3c([nH]2)c(=O)n(C)c(=O)n3C)nc2c1c(=O)n(C)c(=O)n2C | > 11.4 µM | -3.01% | – | 6.75% | 1.77% | > 46 µM | > 9.22 µM | inactive | inactive | -16.7% [at 2.29 µM] | –
Cc1c(NC(=O)Nc2c(Cl)cccc2Cl)c(=O)n(-c2ccccc2)n1C | > 11.4 µM | 4.18% | inactive | -0.333% | -1.35% | > 46 µM | > 9.22 µM | inactive | inactive | – | –
NS(=O)(=O)c1ccc(NCc2nc3ccccc3[nH]2)cc1 | > 11.4 µM | 2.25% | – | 8.2% | 9.55% | > 46 µM | > 9.22 µM | inactive | inactive | -18.8% [at 2.29 µM] | –
C[C@@H](CNC(N)=O)NC(N)=O | > 11.4 µM | 4.39% | inactive | 12.2% | 5.82% | > 46 µM | > 9.22 µM | inactive | inactive | – | –
C[C@@H](N1CCOCC1)[C@@](O)(c1ccccc1)c1ccccn1 | > 11.4 µM | 2.55% | – | 12.6% | 4.17% | > 46 µM | > 9.22 µM | inactive | inactive | -2.5% [at 2.29 µM] | –
O=C(C[N+]1(c2ccccc2)CCOCC1)c1ccccc1 | > 11.4 µM | -5.21% | 3.98 µM (active) | 11.5% | -5.59% | > 46 µM | > 9.22 µM | inactive | inactive | – | –
CCN(CCO)C[C@H]1CCC[C@H]2CCCC[C@@H]21 | > 11.4 µM | 16.9% | 5.01 µM (active) | 0.328% | 4.97% | > 46 µM | > 9.22 µM | inactive | inactive | – | –
Nc1nc(N)nc(CCCc2nc(N)nc(N)n2)n1 | > 11.4 µM | -5.42% | inactive | 6.45% | 1.14% | > 46 µM | > 9.22 µM | inactive | inactive | – | –
